Assay outcomes (PubChem)
HTR5A ag = HTR5A agonism, opioid heterodimer counter-screen; P47898; HTR5A agonist assay, luminescence, cell-based; activation, % at 9.3 µM; 0.61% of 340,000 active; in the data active = activation mostly above about 9.5%, no sharp cut-off; inactive = mostly below about 7.6%
HTR5A inv ag = inverse agonist of human HTR5A in OPRM1-OPRD1 counter-screen. P47898. HTR5A cell line, luminescence, inverse agonism. inhibition, % at 9.3 µM. 0.083% of 340,000 active. AID 504634; in the data active = inhibition mostly above about 23%, no sharp cut-off; inactive = mostly below about 18%
MOR-DOR ag = OPRM1-OPRD1 heterodimerization agonism; P35372+P41143; cells, luminescence; activation, % at 9.3 µM; 0.3% of 340,000 active; AID 504326; in the data active = activation above about 18%
Target sequence (P35372 whole entry, looked up): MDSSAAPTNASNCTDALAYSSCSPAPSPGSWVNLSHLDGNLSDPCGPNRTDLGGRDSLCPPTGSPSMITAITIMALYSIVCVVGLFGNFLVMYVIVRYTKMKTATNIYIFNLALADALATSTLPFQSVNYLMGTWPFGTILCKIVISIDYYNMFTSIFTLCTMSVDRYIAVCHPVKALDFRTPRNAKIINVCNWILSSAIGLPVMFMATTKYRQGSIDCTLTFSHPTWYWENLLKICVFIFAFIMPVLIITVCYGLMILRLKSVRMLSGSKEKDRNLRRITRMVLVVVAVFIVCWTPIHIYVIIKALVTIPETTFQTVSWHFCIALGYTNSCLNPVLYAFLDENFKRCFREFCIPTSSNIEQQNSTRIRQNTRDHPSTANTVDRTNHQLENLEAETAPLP
Target sequence (P41143 whole entry, looked up): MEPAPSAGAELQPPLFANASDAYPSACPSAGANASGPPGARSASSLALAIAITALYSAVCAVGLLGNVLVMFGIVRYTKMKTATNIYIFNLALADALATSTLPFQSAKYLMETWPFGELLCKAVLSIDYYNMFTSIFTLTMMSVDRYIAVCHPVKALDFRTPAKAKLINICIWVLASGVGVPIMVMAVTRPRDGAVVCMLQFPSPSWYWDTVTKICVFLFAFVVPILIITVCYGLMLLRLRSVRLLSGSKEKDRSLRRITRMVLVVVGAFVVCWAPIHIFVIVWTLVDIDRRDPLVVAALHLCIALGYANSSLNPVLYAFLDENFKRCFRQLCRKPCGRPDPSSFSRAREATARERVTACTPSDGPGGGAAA
OPRM1-OPRD1 inv = inverse agonist of human OPRM1-OPRD1 heterodimerization; cell-based MOR-DOR heterodimer luminescence, inverse agonism; inhibition, % at 9.3 µM; 0.21% of 340,000 active; AID 504357; in the data active = inhibition above about 22%, passing the limit was not always enough
MOR-DOR inv conf = OPRM1-OPRD1 heterodimer inverse agonism, confirmation; shares compounds with OPRM1-OPRD1 inv; cells expressing OPRM1/OPRD1 heterodimer, luminescence; inhibition, % at 9.3 µM; 20% of 580 active; AID 504900; in the data active = inhibition above about 32%
HTR5A inv ctr2 = HTR5A inverse agonism, opioid heterodimer counter-screen; inhibition, % at 9.3 µM; shares compounds with OPRM1-OPRD1 inv; 580 tested, under 10 active; HTR5A-expressing cells, luminescence; call rule not given here
Each line names hits and unclear results; the compound was inactive in the other large screens (follow-up assays come after a bar, where shown). Shown are actives, neighbours in structure and some others; about 1.1% of the full set was active somewhere.

Cn1ccnc1Sc1cc(NCCCO)c([N+](=O)[O-])c2nonc12	OPRM1-OPRD1 inv 37 | MOR-DOR inv conf inactive | HTR5A inv ctr2 inactive
O=C(Nc1nnc(-c2ccncc2)o1)c1ccc(Br)s1	none
Cc1ccccc1NC(=O)CCC(=O)OCC(=O)c1cccc([N+](=O)[O-])c1	OPRM1-OPRD1 inv 60 | MOR-DOR inv conf inactive | HTR5A inv ctr2 inactive
O=C1Nc2ccccc2/C1=N/c1sc2c(c1C(=O)NCCc1ccccc1)CCCC2	OPRM1-OPRD1 inv 34 | MOR-DOR inv conf inactive | HTR5A inv ctr2 inactive
O=C(C[n+]1ccccc1)NNc1ccccc1	OPRM1-OPRD1 inv 33 | MOR-DOR inv conf inactive | HTR5A inv ctr2 inactive
Oc1ccc(CNc2ccccc2)c2cccnc12	none
CCOc1ccc(-c2csc(NNC3=NCCCCC3)n2)cc1	none
COC(=O)c1cccc(N2C(=O)C(Cl)=C(N3CCOCC3)C2=O)c1	none
CSc1ccccc1C(=O)NCC(c1ccco1)N(C)C (stereo not given)	none
O=C(CCC(=O)OCC(=O)c1ccc([N+](=O)[O-])cc1)Nc1ccccc1Cl	none
COc1cc(C=NNc2nc3c([nH]2)c(=O)n(C)c(=O)n3C)ccc1O	OPRM1-OPRD1 inv 35 | MOR-DOR inv conf inactive | HTR5A inv ctr2 inactive
O=C(NCC1CCCO1)c1cc(-c2ccccc2F)no1 (stereo not given)	none
O=S(=O)(Cc1ccccc1)N(O)c1ccccc1	OPRM1-OPRD1 inv 43 | MOR-DOR inv conf inactive | HTR5A inv ctr2 inactive
O=C(CCC(=O)OCC(=O)c1cccc([N+](=O)[O-])c1)Nc1cccc(Cl)c1Cl	OPRM1-OPRD1 inv 69 | MOR-DOR inv conf 64 | HTR5A inv ctr2 inactive
CN(C)c1ccc(C(=O)NCC2CCCO2)cc1 (stereo not given)	none
O=C(COC(=O)c1cnccn1)c1ccc([N+](=O)[O-])cc1	none
O=C(COC(=O)/C=C/c1ccccc1)NC(=O)NCc1ccccc1	none
Cc1ccc(C(=O)NC2CC(C)(C)NC(C)(C)C2)cc1S(=O)(=O)N1CCOCC1	none
COC(=O)c1c(NC(=O)C2COc3ccccc3O2)sc2c1CCN(C(C)=O)C2 (stereo not given)	none
CSc1nnc2c(n1)OC1(Nc3ccccc3-2)C(=O)Nc2ccccc21 (stereo not given)	OPRM1-OPRD1 inv 53 | MOR-DOR inv conf inactive | HTR5A inv ctr2 inactive
Cc1ccc(C(=O)COC(=O)c2cnccn2)cc1[N+](=O)[O-]	HTR5A inv ag 19, OPRM1-OPRD1 inv 54 | MOR-DOR inv conf 33 | HTR5A inv ctr2 inactive
C=CCn1c(N)c(C(=O)OCCC)c2nc3ccccc3nc21	OPRM1-OPRD1 inv 49 | MOR-DOR inv conf inactive | HTR5A inv ctr2 inactive
COc1ccc(CCN2CC(C(=O)Nc3cc(F)ccc3F)CC2=O)cc1OC (stereo not given)	none
CCCCN(C)C(=O)CCC(=O)NNc1nc2ccccc2c2nc(C)nn12	none
C/C(CCS(=O)(=O)c1ccccc1)=N/O	none
CCCCCCCCCCCCCCCC[n+]1ccc(C(N)=O)cc1	none
CC(C)CCN1CCC(n2nccc2NC(=O)C2CCOC2)CC1 (stereo not given)	none
O=C(c1ccc(Cl)cc1)N1CCC(C(=O)N2CCN(c3ncccn3)CC2)CC1	none
O=C(COC(=O)c1cnccn1)c1ccc(Cl)c([N+](=O)[O-])c1	OPRM1-OPRD1 inv 81 | MOR-DOR inv conf inactive | HTR5A inv ctr2 inactive
C/C(CC(=O)Nc1ccc(N(C)C)cc1)=N\NC(=O)c1cnccn1	OPRM1-OPRD1 inv 39 | MOR-DOR inv conf inactive | HTR5A inv ctr2 inactive
Cc1ccc(C(=O)CNc2ccc(C)cc2C)cc1	OPRM1-OPRD1 inv 26 | MOR-DOR inv conf inactive | HTR5A inv ctr2 inactive
CCCNC(=O)c1nnsc1S(=O)(=O)c1ccc(Cl)cc1	OPRM1-OPRD1 inv 32 | MOR-DOR inv conf inactive | HTR5A inv ctr2 inactive
Cc1ccc(S(=O)(=O)N=Nc2c(O)[nH]c3ccccc23)cc1C	OPRM1-OPRD1 inv 47 | MOR-DOR inv conf inactive | HTR5A inv ctr2 inactive
O=C(OCC(=O)c1ccc(Cl)cc1Cl)c1cnccn1	OPRM1-OPRD1 inv 40 | MOR-DOR inv conf inactive | HTR5A inv ctr2 inactive
O=C(COC(=O)c1cccnc1)c1ccc(Cl)c(Cl)c1	OPRM1-OPRD1 inv 57 | MOR-DOR inv conf inactive | HTR5A inv ctr2 inactive
CCOc1cc(N2CCOCC2)c(OCC)cc1NC(=O)CSc1ncn[nH]1	none
Cc1ccc(CCNC(=O)C2CCC(=O)N2Cc2ccc(F)cc2)cc1 (stereo not given)	none
O=S(=O)(NN=C1CCCCCC1)c1ccc(Cl)cc1	none
O=S(=O)(NNc1cccc(Cl)n1)c1ccc(Cl)cc1	OPRM1-OPRD1 inv 80 | MOR-DOR inv conf 50 | HTR5A inv ctr2 inactive
N#Cc1c(F)cccc1NCCCn1ccnc1	none
